This is part of a sample that, as a whole, favours compounds with a hit. Of some 83,000 tested, about 20% had one in any assay.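 Growth was measured after 48 h exposure to one concentration of compound in 96-well plates. Values under 10 count as active.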 Unmarked numbers belong to inactive results. Active and inactive are the calls of the source.
Experiments:
Experiment in all cases: NCI-60 one-dose screen, 48 h (100 = growth as untreated, 0 = no growth, -100 = all killed)
Details in all cases: 10 µM
NCI-H23 lung = system: NCI-H23 lung
NCI-H226 lung = system: NCI-H226 lung
NCI-H322M lung = system: NCI-H322M lung
HOP-62 NSCLC = system: HOP-62 NSCLC
NCI-H460 lung = system: NCI-H460 lung
HOP-92 NSCLC = system: HOP-92 NSCLC
A549/ATCC NSCLC = system: A549/ATCC NSCLC
COLO 205 colon = system: COLO 205 colon
NCI-H522 lung = system: NCI-H522 lung
786-0 renal = system: 786-0 renal

SMILES | growth (NCI-H23 lung) | growth (NCI-H226 lung) | growth (NCI-H322M lung) | growth (HOP-62 NSCLC) | growth (NCI-H460 lung) | growth (HOP-92 NSCLC) | growth (A549/ATCC NSCLC) | growth (COLO 205 colon) | growth (NCI-H522 lung) | growth (786-0 renal)
CC(=O)OC(OC(C)=O)C1CCCO1 (configuration not stated) | 97.4% | 103% | 114% | 99.2% | 109% | 94.1% | 101% | 105% | – | –
Clc1ccc(-c2n[nH]c3c2Cc2ccccc2-3)cc1Cl | 84.6% | 94.4% | 91.6% | 95.1% | 105% | – | 37.5% | 115% | -7.44% (active) | 104%
Nc1nc(N)c(N=Nc2ccc(C(=O)O)cc2)c(N)n1 | 99.6% | 108% | 104% | 106% | 117% | – | 51.8% | 117% | -5.11% (active) | 107%
COc1cc(C2NC(=O)C(C#N)=C(Nc3cccc(C)c3)S2)ccc1O (configuration not stated) | 103% | 104% | 106% | 98.1% | 99.5% | – | 32.5% | 119% | 47.5% | 105%
CC1(C)N=C(N)N=C(N)N1c1cccc(Br)c1 | 20.8% | 58.8% | 46.9% | 15.4% | 18.2% | – | 30.6% | – | 52.5% | 10.3%
CC1NC(=O)NC1CCCCCC(=O)O (configuration not stated) | 100% | 103% | 132% | 104% | 111% | 72.9% | 94.9% | 110% | – | –
CC(C)C1CCCCC1O (configuration not stated) | 95.4% | 112% | 124% | 102% | 109% | 101% | 102% | 108% | – | –
O=C1Cc2ccccc2C(=O)O1 | 107% | 108% | 110% | 108% | 108% | 92% | 110% | 123% | – | –
Oc1ccccc1O | 97.7% | 102% | 91.2% | 95.9% | 100% | 90.5% | 78.1% | 93.8% | – | –
CN(C)CCN(Cc1ccccc1)c1ccccc1 | 99.8% | 109% | 110% | 107% | 104% | – | 106% | 118% | 104% | 105%
C=CCNC(=O)c1ccc(OC)cc1 | 99.5% | 99.4% | 98.5% | 109% | 114% | – | 50.4% | 109% | -12.1% (active) | 107%
O=C(CCl)N1CCN(C/C=C/c2ccccc2)CC1 | 101% | 79.8% | 109% | 97.2% | 98.1% | – | 108% | 108% | -80.4% (active) | 101%
CC(=O)c1sc2c(c1OC(=O)c1ccc(Cl)cc1Cl)c(=O)n(-c1ccccc1)c(=S)n2-c1ccccc1 | 23.9% | 3.85% (active) | -37.3% (active) | 9.38% (active) | 25.2% | – | 32.1% | 5.77% (active) | -35% (active) | -7.98% (active)
COc1ccccc1NC(=O)C1=C(C)NC(C)=C(C(=O)Nc2ccccc2OC)C1c1cccc([N+](=O)[O-])c1 | 76.6% | 74.7% | 91.2% | 68.5% | 67.5% | – | 67% | 89.3% | 72.4% | 84.6%
Cc1ccc(Cl)cc1N1C(=O)CC(Sc2ccccc2N)C1=O (configuration not stated) | 101% | 103% | 127% | 94.2% | 111% | – | 88.6% | 110% | 97% | 106%
O=C(O)C(O)c1ccccc1 (configuration not stated) | 101% | 99.1% | 99.6% | 116% | 107% | – | 105% | 109% | 103% | 98.8%
CN(C)C(=O)Oc1cccc([N+](C)(C)C)c1 | 109% | 92.8% | 129% | 100% | 113% | – | 102% | 109% | 109% | 116%
